PubChem BioAssay
The source made the active and inactive calls. Unless noted, no rule for the calls is given here.

Columns and labels:
[1] = tested on: XIP peptide (Xip251-270) binding; assay: XIP fragment 251-270 binding compounds – biochemical, small-molecule microarray, fluorescence 635/667 nm, 0.1 µg/mL protein, primary screen (AID 1182); conditions: fluorescent protein binding, 635 nm, higher = more signal, called active from +8 up or from −8 down
XIP peptide (Xip251-270) = assay: compounds binding XIP fragment 251-270 – biochemical, small-molecule microarray, fluorescence 635/667 nm, 0.5 µg/mL protein, primary screen (AID 1183); conditions: fluorescence 635 nm, higher = more signal
[2] = blood-stage malaria parasite viability loss – strain 3D7, DAPI fluorescence, 100 nL, primary screen (AID 1184);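 also: parasites grown inside human red blood cells in medium with human serum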; conditions: P. falciparum 3D7 growth, 3 d, higher = more signal
[3] = target: Homeobox protein Hox-A13 (Mus musculus) (UniProt Q62424); assay: disruptors of Hoxa13 oligonucleotide interaction – biochemical, fluorescence polarization, labeled oligonucleotide, primary screen (AID 1185); conditions: Hoxa13:DNA binding, 15 min, higher = more signal, called active from +8 up or from −8 down
[4] = blockers of DNA damage checkpoint Chk1 activation – imaging, HeLa, hydroxyurea, phospho-Chk1 antibody, percent positive cells, primary screen (AID 1186); conditions: hydroxyurea-induced phospho-Chk1 immunofluorescence imaging, higher = more signal
[5] = blockers of DNA damage checkpoint Chk1 activation – imaging, HeLa, hydroxyurea, phospho-Chk1 nuclear intensity, primary screen (AID 1187); conditions: hydroxyurea-induced phospho-Chk1 immunofluorescence imaging, higher = more signal

Chain of Homeobox protein Hox-A13 (Mus musculus) (Q62424 whole entry, looked up): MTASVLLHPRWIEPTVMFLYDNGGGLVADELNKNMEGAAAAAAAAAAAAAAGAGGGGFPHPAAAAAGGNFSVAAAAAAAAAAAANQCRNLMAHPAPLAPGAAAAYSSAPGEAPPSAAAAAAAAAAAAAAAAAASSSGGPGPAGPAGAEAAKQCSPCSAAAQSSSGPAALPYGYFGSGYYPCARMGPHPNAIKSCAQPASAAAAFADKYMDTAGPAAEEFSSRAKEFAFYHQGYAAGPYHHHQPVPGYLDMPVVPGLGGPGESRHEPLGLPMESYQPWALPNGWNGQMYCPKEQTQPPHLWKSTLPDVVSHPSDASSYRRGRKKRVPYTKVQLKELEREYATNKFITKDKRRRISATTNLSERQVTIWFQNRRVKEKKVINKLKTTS

SMILES | composite z-score [1] | composite z-score (XIP peptide (Xip251-270)) | z-score [2] | z-score [3] | z-score [4] | z-score [5]
CC(C)C[C@H]1NC(=O)[C@H](C)NC(=O)[C@@]23C(=O)N[C@@H](Cc4ccccc4)C2[C@H](C)[C@@]2(C)O[C@H]2C3/C=C/C/C=C\CNC1=O (some centres not stated) | 1.2 (inactive) | 0.685 | 0.96 | -6.14 (inactive) | -0.454 (inactive) | -0.576 (inactive)
COCCCNC(=O)[C@@H]1c2ccccc2C(=O)N(Cc2cc(F)cc(C(F)(F)F)c2)[C@H]1c1ccc(CO)cc1 | -0.0408 (inactive) | -0.0784 | -0.288 | -2.79 (inactive) | 0.0176 (inactive) | -0.299 (inactive)
C=CC[C@]1(C(=O)N(C)C)N=C(c2ccc(OCCCO)cc2)O[C@H]1c1ccccc1 | 0.39 (inactive) | 0.643 | -2.08 | -4.25 (inactive) | -0.271 (inactive) | 0.109 (inactive)
O=C1NC(=O)C2C1C=CC(C(O)c1ccc3c(c1)OCO3)N2Nc1ccc(Cl)cc1Cl (configuration not stated) | 2.16 (inactive) | 0.726 | 0.576 | -5.9 (inactive) | 0.629 (inactive) | 0.417 (inactive)
CC(C)CCC[C@@H](C)[C@H]1CC[C@@]2(C)C3=C(CC[C@]12C)[C@@]1(C)CC[C@H](OC(=O)c2ccc(N)cc2)C(C)(C)C1CC3 (some centres not stated) | 0.141 (inactive) | 0.132 | 0.0753 | -1.09 (inactive) | -0.516 (inactive) | -0.736 (inactive)
O=C1OCC=C[C@H]2OC34C=CCN(CCN5CCOCC5)C(=O)[C@H]3N(CCCCCO)C(=O)[C@@H]4[C@@H]12 (some centres not stated) | 0.102 (inactive) | 0.609 | -0.285 | -6.05 (inactive) | 0.513 (inactive) | -0.209 (inactive)
CC(C)c1ccc(NN2C(C(O)c3cccs3)C=CC3C(=O)N(c4ccccc4)C(=O)C32)cc1 (configuration not stated) | 0.213 (inactive) | 0.499 | -0.512 | -3.33 (inactive) | 0.847 (inactive) | 0.219 (inactive)
COc1ccc(C(=O)Nc2ccc3c(c2)[C@]2(O[C@@H](CCO)[C@H]([Si](C)(C)c4ccc(OC)cc4)[C@H]2C)C(=O)N3Cc2ccccc2)cc1 | 0.439 (inactive) | 0.45 | -2.88 | -1.01 (inactive) | -0.583 (inactive) | -0.644 (inactive)
COC(=O)[C@@]1(Cc2ccccc2)[C@H]2c3cc(C(=O)N4CCCC4)n(Cc4ccc(OC(F)(F)F)cc4)c3C[C@H]2CN1C(=O)c1ccccc1 | 0.511 (inactive) | 0.408 | -1.4 | -3.01 (inactive) | 0.182 (inactive) | -0.781 (inactive)
CC(C)(C)OC(=O)CC[C@]1(C(=O)N2CCCCC2)N=C(c2ccc(OCCCO)cc2)O[C@H]1c1ccccc1CN=[N+]=[N-] | 1.25 (inactive) | 0.855 | -2.26 | -2.91 (inactive) | -0.692 (inactive) | -0.917 (inactive)
COc1ccc([Si](C)(C)[C@@H]2[C@@H](CCO)O[C@]3(C(=O)N(Cc4ccccc4)c4ccc(N5C(=O)COc6ccccc65)cc43)[C@H]2C)cc1 | -0.234 (inactive) | 0.667 | -2.82 | -1.89 (inactive) | -1.26 (inactive) | -1.47 (inactive)
COc1cc2c(cc1OC)CN(C(=O)[C@@H]1[C@H]3C(=O)O[C@H](c4ccccc4)[C@H](c4ccccc4)N3[C@H](c3ccc(OCCO)cc3)[C@@]13C(=O)Nc1ccc(C#CCCO)cc13)CC2 | 1.17 (inactive) | 0.75 | -2.12 | 3.49 (inactive) | 0.0699 (inactive) | 0.595 (inactive)
O=C1c2ccccc2[C@](Cc2ccccc2I)(C(=O)NC2CC2)[C@H](c2ccc(CO)cc2)N1Cc1ccccc1Cl | 1.33 (inactive) | -0.154 | -1.03 | -4.21 (inactive) | 0.129 (inactive) | -0.341 (inactive)
CC(C)C[C@@H]1NC(=O)[C@@H]2C[C@H](C(=O)NCc3ccc(F)cc3)[C@H](c3ccc(O)cc3)N2C1=O | 0.8 (inactive) | 0.655 | -0.395 | -1.41 (inactive) | 0.13 (inactive) | 0.0555 (inactive)
C=C[C@H](C)[C@H](OC(=O)Nc1ccc(SC)cc1)c1ccc(O)c2ccccc12 | 0.273 (inactive) | 0.151 | -0.243 | -5.27 (inactive) | -0.08 (inactive) | -0.437 (inactive)
N#Cc1ccc(NN2C(C(O)c3ccco3)C=CC3C(=O)N(c4ccccc4)C(=O)C32)cc1 (configuration not stated) | -0.323 (inactive) | 0.347 | 1.1 | -1.96 (inactive) | -0.124 (inactive) | -0.228 (inactive)
O=C1c2ccccc2[C@](Cc2ccccc2I)(C(=O)NCC(F)(F)F)[C@H](c2ccc(CO)cc2)N1Cc1ccccc1 | 0.164 (inactive) | 0.647 | -0.945 | -4.04 (inactive) | -0.25 (inactive) | -0.634 (inactive)
O=C1N(Cc2ccccc2)c2ccccc2[C@H]2OC(c3ccc(OCCCO)cc3)=N[C@@]12CCS(=O)(=O)c1ccccc1 | 0.0535 (inactive) | 0.371 | -2.56 | -1.54 (inactive) | -0.103 (inactive) | -0.0726 (inactive)
OCc1ccc(-c2cc[n+](Cc3cccc(OC(F)(F)F)c3)cc2)cc1 | 1.18 (inactive) | 0.596 | -1.63 | -6.13 (inactive) | 0.258 (inactive) | 0.666 (inactive)
COc1cccc(C)c1NC(=O)O[C@H]1[C@H](OC(=O)Nc2ccccc2)[C@H](OC(=O)Nc2ccccc2)[C@@H](OC)O[C@@H]1CO | 1.57 (inactive) | 0.401 | -1.51 | -5.38 (inactive) | -0.0198 (inactive) | 0.136 (inactive)
COc1ccccc1CN1C(=O)c2ccccc2[C@](Cc2ccccc2I)(C(=O)NCCN2CCOCC2)[C@@H]1c1ccc(CO)cc1 | -0.0028 (inactive) | 0.755 | -2.26 | -4.74 (inactive) | -0.252 (inactive) | 0.0168 (inactive)
COCCOC(=O)N1C(=O)[C@@]2(c3cc(C#CCC(C(=O)OC)C(=O)OC)ccc31)[C@H](c1ccc(OCCO)cc1)N1[C@H](c3ccccc3)[C@H](c3ccccc3)OC(=O)[C@H]1[C@@H]2C(N)=O | 0.335 (inactive) | 0.803 | -1.96 | -1.07 (inactive) | -0.154 (inactive) | 0.0321 (inactive)
C=CCNC(=O)[C@H]1[C@@H]2C(=O)O[C@@H](c3ccccc3)[C@@H](c3ccccc3)N2[C@@H](c2ccc(OCCO)cc2)[C@]12C(=O)N(C(=O)OCCOC)c1ccc(C#CC3=CCCCC3)cc12 | 0.377 (inactive) | 0.799 | -2.22 | 2.62 (inactive) | -0.142 (inactive) | -0.108 (inactive)
CC(C)N1CC=CC23O[C@@H]4C=CCOC(=O)[C@@H]4[C@H]2C(=O)N(CCCCCCO)[C@@H]3C1=O (some centres not stated) | -0.0725 (inactive) | -0.262 | -0.511 | -3.69 (inactive) | 0.477 (inactive) | 0.454 (inactive)
COC(=O)[C@@]1(Cc2ccc(OC)cc2)[C@H]2c3cc(C(=O)N4CCCC4)n(CCF)c3C[C@H]2CN1C(=O)c1ccccc1 | 1.24 (inactive) | 0.388 | -1.8 | -5.44 (inactive) | 0.128 (inactive) | -0.0625 (inactive)
[N-]=[N+]=NCc1ccccc1C[C@]1(C(=O)NCCN2CCOCC2)N=C(c2ccc(OCCCO)cc2)O[C@H]1c1ccccc1 | 0.786 (inactive) | 0.817 | -2.42 | -6.23 (inactive) | 0.0479 (inactive) | 0.228 (inactive)
CC(C)(C)OC(=O)CC[C@]1(C(=O)O)COC(c2ccc(OCCCO)cc2)=N1 | 3.69 (inactive) | 0.532 | 1.22 | -1.32 (inactive) | -0.325 (inactive) | -0.122 (inactive)
